Measurements from PubChem BioAssay AID624417 (National Center for Advancing Translational Sciences (NCATS), 2012).
Hit rate of the full screen: of about 410,000 compounds, about 6,400 (1.6%) were called active. A call without a number means that no potency is given here. About 20% were inconclusive and are not listed. The call rests on the fitted dose curve; in most records, active means well fitted inhibition curve with a large enough effect; inconclusive means small, poorly fitted or top-dose-only effect; inactive means no such curve, though single readings can be large or run the other way. The sample as a whole holds a higher share of actives than the screen did.

Each compound was assayed against Glucagon-like peptide 1 receptor (Homo sapiens) (UniProt P43220) (assay: qHTS of GLP-1 Receptor Inverse Agonists (Inhibition Mode)). Settings: HEK293 GLP-1R CRE-luciferase, luminescence, 24 h, GLP-1R form is constitutively active; series mostly up to 38.3 µM.
Source text: The overall goal of this project was to develop a novel assay for discovering small molecule ligands for class B1 G protein-coupled receptors (GPCRs). Very few agonists (or inverse agonists in inhibition mode) with generally weak activity for this entire group of physiologically important receptors are known to date. To establish proof-of-principle that this critical bottleneck can be overcome with a suitable screening approach, our studies focused on the class B1 receptor for glucagon-like peptide-1 (GLP-1R), a potential therapeutic target for diabetes and neurodegenerative disease. The assay was developed using a cell-based functional readout. Toward this goal, stably transfected HEK293 cell clones were established that co-express (i) a cAMP-responsive luciferase reporter gene, and (ii) constitutively active GLP-1R that upon ligand interaction inhibit (inverse agonists) the luciferase activity. In addition, two control cell lines were developed: (i) one that express only the cAMP-responsive reporter gene to enable initial exclusion of GLP-1R independent effects of candidate probes; and (ii) one with the reported gene cloned with another constitutively active orphan receptor GPR119 to enable exclusion of GLP-1R independent inhibitor effects of candidate inverse agonists. To that end, this assay was optimized for 1536-well format and screened against the MLSMR. […] NIH Molecular Libraries Probe Production Network [MLPCN] NIH Chemical Genomics Center [NCGC] Grant: NS064851 PI Name: Martin Beinborn, Tufts Medical Center
Six ul of cell suspension (200 cells/uL in DMEM + 10% Nu serum + 1% pen-strep) is dispensed in a white solid 1536-well plate. The plates are incubated for 12 hours at 37 deg C at 5% CO2 followed by addition of 23 nL compounds. After 24 hr incubation at 37 deg C and 5% CO2, 3 uL of luciferase assay detection reagent is added. A luminescence read is obtained on the PerkinElmer Viewlux after 12 min incubation at room temperature.
Further: nearly all actives have a fitted effect of over 55% in size.
Potency means the concentration at half of the fitted maximal effect.

Glucagon-like peptide 1 receptor (Homo sapiens), sequence (P43220 whole entry, looked up): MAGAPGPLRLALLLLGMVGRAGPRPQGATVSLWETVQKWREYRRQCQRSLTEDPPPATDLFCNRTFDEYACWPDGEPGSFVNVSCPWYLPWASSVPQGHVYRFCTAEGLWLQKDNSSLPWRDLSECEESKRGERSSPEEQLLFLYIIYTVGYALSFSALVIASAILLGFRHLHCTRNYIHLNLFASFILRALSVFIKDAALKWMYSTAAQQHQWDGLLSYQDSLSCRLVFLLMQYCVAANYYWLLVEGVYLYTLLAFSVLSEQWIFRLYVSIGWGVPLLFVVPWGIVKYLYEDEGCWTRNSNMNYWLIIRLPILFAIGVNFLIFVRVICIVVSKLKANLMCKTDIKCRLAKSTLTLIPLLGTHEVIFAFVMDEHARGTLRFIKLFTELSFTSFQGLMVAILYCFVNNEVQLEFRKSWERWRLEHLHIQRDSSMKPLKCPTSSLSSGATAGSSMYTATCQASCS

SMILES	Potency
Cc1cccc(NC(=S)N(CCN(C)C)C(C)c2ccco2)c1 (stereo not given)	inactive
COc1cccc(-c2nc(CS(=O)(=O)CC(=O)N3CCN(c4cc(C)ccc4C)CC3)c(C)o2)c1	7.94 µM (active)
COc1cccc(CNc2nc3cc(-c4csc5ccccc45)sc3c(=O)n2C)c1	inactive
CN(C)C(CNC(=O)c1cccc(S(=O)(=O)N2CCc3ccccc3C2)c1)c1ccccc1 (stereo not given)	inactive
O=C1NC[C@@H](CCCCN2CCN(CCc3ccc(O)cc3)C(=O)C2=O)N(CC2CCCCC2)C1=O	inactive
COc1ccccc1NS(=O)(=O)c1ccc(C)c(C(=O)NCC(c2ccco2)N(C)C)c1 (stereo not given)	inactive
Cc1cccc(N2CCN(Cc3nc(C4CC4)no3)CC2)n1	inactive
Cc1ccc(C(O)c2ncc(-c3ccccc3F)[nH]2)cc1F (stereo not given)	inactive
O=C(c1ccccc1)C(O)(CN1CCCCC1)c1ccccc1 (stereo not given)	inactive
CCCC(=O)N1CCC1(C)C(=O)NCc1ccc(SC)cc1 (stereo not given)	inactive
O=C(NCc1ccc2c(c1)CCN2C(=O)c1ccccc1)Nc1cc(F)ccc1F	10 µM (active)
O=C1NC[C@H](CCCCN2C[C@H](Cc3ccc(O)cc3)N(CC3CCCCC3)C(=O)C2=O)N(CCc2ccccc2)C1=O	inactive
Cc1cccc(C(=O)N2c3nc(-c4ccco4)nn3C3(CCCCC3)[C@@H]3CCCC[C@@H]32)c1	11.2 µM (active)
C/C(=N/NC(=O)c1ccncc1)c1ccc2c(c1)OCO2	inactive
CCCCOc1ccc(CSC(=N)N)cc1[N+](=O)[O-]	inactive
COc1ccc(NS(=O)(=O)c2cc(NC(=O)/C=C/c3cc(OC)c(OC)c(OC)c3)ccc2N2CCCCC2)cc1	inactive
Cn1c2ccccc2c2c(C(=O)N3CCN(c4ccc(F)cc4)CC3)cn(C3CCCC3)c(=O)c21	10 µM (active)
CCOC(=O)C1CCc2nc3ccccc3c(=O)n21 (stereo not given)	inactive
FC(F)Oc1ccccc1C1CC(c2ccc(Br)s2)Nc2ncnn21 (stereo not given)	7.94 µM (active)
COc1ccc(-c2nc(CCNC(=O)c3ccc(Br)o3)cs2)cc1	inactive
COc1ccc(C(C(=O)Nc2c(C)cccc2C)N2CCN(c3ccc(C)cc3)CC2)cc1 (stereo not given)	inactive
CO[C@@H]1CN(C)C(=O)c2cc(NC(=O)C3CC3)ccc2OC[C@H](C)N(C(=O)CN2CCOCC2)C[C@@H]1C	inactive

SMILES	Potency
C=CCOC(=O)N1CCC2CC1c1cc(-c3ccc(OC)cc3)ccc12 (stereo not given)	10 µM (active)
COc1ccc(CNCCCO)cc1OC	inactive
COc1c(Cl)cc(C(=O)Nc2ccc(Cl)cn2)cc1Cl	inactive
C[C@H]1Cn2cnc(C(=O)N[C@@H](Cc3c[nH]c4ccccc34)C(=O)OC(C)(C)C)c2C(=O)N1	inactive
CC(C)(C)NC(=O)Cn1nnc(-c2ccccc2Cl)n1	inactive
Cn1c(=O)c2c(nc(SCC(=O)Nc3ccccc3N3CCCCC3)n2C)n(C)c1=O	inactive
COc1cc2[nH]c(=O)n(Cc3ccc(C(=O)NC4CCN(Cc5ccccc5)CC4)cc3)c(=O)c2cc1OC	inactive
COc1cccc(NC(=O)N2CCCC2C(=O)NC2CCCCC2)c1 (stereo not given)	inactive
CCCCNC(=O)C(=O)c1ccccc1NC(C)=O	inactive
Cc1nc2ccccc2c(C(=O)O)c1-c1ccccn1	inactive
CN(C)S(=O)(=O)c1cccc(NC(=O)Cc2ccsc2)c1	inactive
CN(C)c1nc(Nc2ccc(Cl)c(Cl)c2)nc(N(C)C)n1	inactive
Cc1ccc(NNC(=O)C2CCC2)cc1C	6.31 µM (active)
Cc1cccc(Nc2nc(-c3ccccc3)cs2)n1	3.16 µM (active)
Cc1c(Cl)cccc1NC(=S)NCc1ccc2c(c1)OCO2	inactive
CCOC(=O)C1(CCOc2ccccc2)CCN(Cc2cc(OC)cc(OC)c2)CC1	10 µM (active)
O=C(N/N=C/c1ccc(OC(=O)c2ccccc2Cl)cc1)c1ccc(O)cc1	inactive
CC1C(=O)N(Cc2cn(Cc3ccco3)nn2)CCS(=O)(=O)N1Cc1ccc(-c2cccc(CO)c2)cc1 (stereo not given)	inactive
C[C@]12c3[nH]c4ccc(Cl)cc4c3CCN1C(=O)[C@@H](CC(=O)NCCCn1ccnc1)C[C@@H]2C(=O)N1CCOCC1	inactive
CN(Cc1ccc(C(F)(F)F)cc1)C(=O)[C@H]1O[C@@H](n2cnc3c(N)ncnc32)[C@H](O)[C@@H]1O	inactive
CC(NC(=O)CCc1cn(Cc2ccccc2Cl)c2ccccc12)c1ccccc1 (stereo not given)	inactive
Cc1ccc([N+](=O)[O-])cc1S(=O)(=O)N1CCCN(C)CC1	inactive

SMILES	Potency
S=C(NCc1ccc(Cl)cc1)NC12CC3CC(CC(C3)C1)C2	8.91 µM (active)
Cc1cccc(C)c1-n1nnnc1C1(C)CCC(=O)N1CCOc1ccccc1 (stereo not given)	inactive
COc1ccccc1-c1sc2ccccc2c1-c1ccc(C(C)=O)cc1	10 µM (active)
CC(C)c1ccc(CC(=O)N2CCC2(C)C(=O)NS(=O)(=O)c2ccc(C(C)(C)C)cc2)cc1 (stereo not given)	inactive
O=S1(=O)CC(N2CCN(CCO)CC2)CN1C1CCCC1 (stereo not given)	inactive
CCCNC(=O)c1cc(C2CCCN(C(=O)c3ccc4c(c3)CCO4)C2)on1 (stereo not given)	inactive
O=C(O)c1ccccc1C(=O)Nc1nc(-c2ccccc2)cs1	inactive
O=C(NC(=S)Nc1ccccc1N1CCCCC1)c1ccc(F)cc1	12.6 µM (active)
CC(=O)c1nn(-c2ccc(OC(F)(F)F)cc2)nc1Nc1ccccc1	inactive
COc1ccc(C(=O)N2CCCCC2c2cc(C(=O)Nc3ccccc3)no2)cc1 (stereo not given)	10 µM (active)
O=C(c1ccc(-c2ccccc2)cc1)C1CCCN(C(=O)c2cncs2)C1 (stereo not given)	inactive
O=C(NC1CCCC1)C1CCN(C(=O)Nc2cccc(Cl)c2)CC1	inactive
COc1ccc(S(=O)(=O)NC(=O)C2(C)CCN2C(=O)c2ccccc2CCc2ccccc2)cc1 (stereo not given)	inactive
O=[N+]([O-])c1ccc(N2CCN(S(=O)(=O)c3ccccc3)CC2)cc1N1CCc2ccccc2C1	inactive
Cc1ccc(NC(=O)CCC(=O)N2CCC(c3ccccc3)=N2)cc1S(=O)(=O)N1CCCCC1	inactive
CC(C)C[C@H]1CNC(=O)C(=O)N1C[C@@H]1CCCN1C[C@H](Cc1ccccc1)N1C[C@H](CC(C)C)N(CC2CCCCCC2)C(=O)C1=O	inactive
CCc1ccc(OCC(=O)NCC(c2ccc(Cl)cc2)N2CCCCC2)cc1 (stereo not given)	8.91 µM (active)
Cc1csc(SCC(=O)Nc2ccc(C)c(S(=O)(=O)N(C)C)c2)n1	inactive
Cc1nc(N2CCN(c3ccccn3)CC2)c2c(C)c(C(=O)Nc3ccc(F)cc3)sc2n1	inactive
COc1cc(C(O)c2nc(-c3cccc(C(=O)O)c3)cs2)ccc1F (stereo not given)	inactive
COc1ccc(-c2[nH][nH]c(=O)c2NC(=O)c2ccc([N+](=O)[O-])cc2)cc1	inactive
